Screening results as filed in PubChem BioAssay.
NPR1 antag – human Npr1 receptor antagonism; P16066; Potency, µM (highest dose often 46.3 µM), usual class: inhibitors; HEK293 hNpr1 GloSensor cGMP, ANP-stimulated luminescence; actives 1.6% (n = 76,000); note: nearly all actives have a fitted effect of over 60% in size
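Compound pre-incubated 30 min at room temperature on GloSensor-loaded HEK293 cells stably carrying hNpr1 and the pGS-40F cGMP biosensor. Stimulation uses hNppA at 0.1 nM final; luminescence is taken at baseline and 20 min post-agonist.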
HEK cytotox – HEK 293 cell cytotoxicity. HEK 293 viability, ATP luminescence (CellTiter-Glo), 48-72 h. Potency, µM (highest dose often 115 µM), usual class: inhibitors. actives 6.6% (n = 94,000). AID 1345083; active = well fitted curve in the direction sought with a large enough effect; inconclusive = small, poorly fitted or top-dose-only effect, or another doubt; inactive = no such curve, though single readings can be large; an effect the other way counts as inactive or inconclusive; note: nearly all actives have a fitted effect of over 60% in size
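HEK 293 cells seeded at 250 cells/well were exposed to compound for 48 or 72 hr at 37 degree Celsius. Viability taken as ATP content by CellTiter-Glo luminescence.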
Luciferase inh – Photinus pyralis luciferase inhibition; Potency, µM (highest dose often 115 µM), actives largely listed as inhibitors; actives 2.5% (n = 76,000); purified P. pyralis luciferase, luminescence, biochemical; P08659; active = well fitted curve in the direction sought with a large enough effect; inconclusive = small, poorly fitted or top-dose-only effect, or another doubt; inactive = no such curve, though single readings can be large; an effect the other way counts as inactive or inconclusive; note: nearly all actives have a fitted effect of over 65% in size
Target sequence (P08659 whole entry, looked up): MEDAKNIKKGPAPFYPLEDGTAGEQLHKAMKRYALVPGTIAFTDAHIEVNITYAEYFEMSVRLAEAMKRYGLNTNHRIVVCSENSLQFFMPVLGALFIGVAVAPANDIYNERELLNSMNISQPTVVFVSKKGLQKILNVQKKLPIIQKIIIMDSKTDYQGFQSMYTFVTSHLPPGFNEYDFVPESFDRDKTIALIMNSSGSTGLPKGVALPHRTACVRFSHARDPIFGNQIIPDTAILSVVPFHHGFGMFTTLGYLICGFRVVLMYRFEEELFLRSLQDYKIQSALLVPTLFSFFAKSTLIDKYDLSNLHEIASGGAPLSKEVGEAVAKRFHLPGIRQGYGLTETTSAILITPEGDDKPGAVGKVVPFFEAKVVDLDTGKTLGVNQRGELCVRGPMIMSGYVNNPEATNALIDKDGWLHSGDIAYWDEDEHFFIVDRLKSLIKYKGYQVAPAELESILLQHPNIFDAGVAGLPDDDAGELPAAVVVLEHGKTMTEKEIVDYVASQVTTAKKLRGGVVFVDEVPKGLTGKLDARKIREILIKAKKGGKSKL
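Biochemical qHTS: compound (6-point titration) added to 10uM D-luciferin plus 10uM ATP in Tris acetate pH 7.5 buffer with Mg, Tween-20 and BSA, then purified enzyme at 10nM; light output imaged.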
NIH3T3 tox – NIH 3T3 cell cytotoxicity | NIH 3T3 viability, CellTiter-Glo ATP luminescence, 48-72 h | actives 4.3% (n = 94,000) | Potency, µM (titrated, usually from 96.7 µM), actives largely listed as inhibitors; active = well fitted curve in the direction sought with a large enough effect; inconclusive = small, poorly fitted or top-dose-only effect, or another doubt; inactive = no such curve, though single readings can be large; an effect the other way counts as inactive or inconclusive; note: nearly all actives have a fitted effect of over 55% in size
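Viability of NIH 3T3 cells after 48 or 72 hr compound treatment at 37 °C was assessed by CellTiter-Glo, with luminescence imaged following a 10 min room-temperature step.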
Npr1 antag conf – hNpr1 antagonism, confirmation assay; shares compounds with NPR1 antag; HEK293 hNpr1 cGMP GloSensor luminescence, ANP-stimulated; Potency, µM (top dose mostly 57.6 µM), actives largely listed as inhibitors; actives 76% (n = 1,400); note: nearly all actives have a fitted effect of over 70% in size
NPR2 antag – antagonizes human Npr2, subtype selectivity check; shares compounds with NPR1 antag; HEK293 hNpr2 GloSensor cGMP luminescence, CNP-stimulated; Potency, µM (titrated, usually from 57.6 µM), hits mostly inhibitors; actives 67% (n = 1,400); note: nearly all actives have a fitted effect of over 70% in size
FLuc inh counter – inhibits firefly luciferase, false Npr1 antagonist flag. actives 0.7% (n = 1,400). shares compounds with NPR1 antag. AID 1347047. purified FLuc enzyme, luminescence, Km substrate. Potency, µM (top dose mostly 57.6 µM), usual class: inhibitors; active = well fitted curve in the direction sought with a large enough effect; inconclusive = small, poorly fitted or top-dose-only effect, or another doubt; inactive = no such curve, though single readings can be large; an effect the other way counts as inactive or inconclusive
GloSensor ctrl – counter-screen for Npr1 antagonists: GloSensor control cell line; shares compounds with NPR1 antag; HEK293 GloSensor cGMP, SNP-stimulated, luminescence; Potency, µM (highest dose often 57.6 µM), hits mostly inhibitors; actives 69% (n = 1,400); AID 1347051; note: nearly all actives have a fitted effect of over 70% in size
Numbers stand for hits. The list is not random: actives were taken first. Their share in the collection is about 11%. Unless noted, calls come from the whole dose curve.

For O=C(CCC1CCCN(S(=O)(=O)c2ccccc2)C1)N1CCN(c2ccccn2)CC1 (stereo not given) the results were NPR1 antag inconclusive, HEK cytotox 45µM, Luciferase inh inactive, NIH3T3 tox inconclusive, Npr1 antag conf inconclusive, NPR2 antag inconclusive, FLuc inh counter inactive and GloSensor ctrl inconclusive.
`O=C(NC1CCN(c2cc(-c3ccc(F)cc3)[nH]n2)C1)c1ccc2[nH]ccc2c1` (stereo not given) gave NPR1 antag inactive, HEK cytotox inconclusive, Luciferase inh inactive and NIH3T3 tox inconclusive.
For Cc1ccc(C2(C(=O)NC(C)c3cnc(-c4ccncc4)nc3C)CC2)cc1 (stereo not given) the results were NPR1 antag inconclusive, HEK cytotox inconclusive, Luciferase inh inactive, NIH3T3 tox inconclusive, Npr1 antag conf inconclusive, NPR2 antag inconclusive, FLuc inh counter inactive and GloSensor ctrl inactive.
Screening O=C(NCC(F)(F)F)c1nc2cccnc2n(C2CC2)c1=O returned HEK cytotox inactive and NIH3T3 tox inactive.
O=C(Cc1ccccc1Cl)NC1CCN(c2cc(C(F)(F)F)ncn2)CC1 was read as NPR1 antag 11µM, HEK cytotox inconclusive, Luciferase inh inactive, NIH3T3 tox inactive, Npr1 antag conf 19µM, NPR2 antag 15µM, FLuc inh counter inactive and GloSensor ctrl 15µM.
Cc1nn(C)c(C)c1CCCN(C)C(=O)c1ccc2c(c1)C(O)CCCCCN2C (stereo not given) was read as NPR1 antag 11µM, HEK cytotox 35µM, Luciferase inh inactive, NIH3T3 tox inconclusive, Npr1 antag conf 12µM, NPR2 antag 14µM, FLuc inh counter inactive and GloSensor ctrl 9.7µM.
`Cc1nc(N2CCC(C(=O)NCc3cccc(Cl)c3)CC2)cc(C(F)(F)F)n1` gave NPR1 antag 10µM, HEK cytotox inconclusive, Luciferase inh inactive, NIH3T3 tox inconclusive, Npr1 antag conf 19µM, NPR2 antag 19µM, FLuc inh counter inactive and GloSensor ctrl 17µM.
`COc1ccccc1C(=O)N1CCC(C(NC(=O)c2ccccc2C)C(=O)N2CCCC2)CC1` (stereo not given) gave NPR1 antag inactive, HEK cytotox inactive, Luciferase inh inactive and NIH3T3 tox inconclusive.
For Cc1cc(C)cc(NC(=O)c2cc3n(n2)CC(c2ccc(Cl)cc2)OC3)c1 (stereo not given) the results were NPR1 antag inactive, HEK cytotox inconclusive, Luciferase inh inactive and NIH3T3 tox inactive.
For COc1ccccc1-c1[nH]nc2ncc(C(=O)NCc3cccnc3)nc12 the results were Npr1 antag conf 18µM, NPR2 antag 7µM, FLuc inh counter inactive and GloSensor ctrl inactive.
For O=C(Cc1ccccn1)NC1CCCN(Cc2ccc(-c3cncnc3)cc2)C1 (stereo not given) the results were HEK cytotox inactive and NIH3T3 tox inactive.
COc1ccc2nc3n(c2c1)[C@@H](CNCc1ccc(C(F)(F)F)cc1)COC3 was read as NPR1 antag 35µM, HEK cytotox inconclusive, Luciferase inh inactive, NIH3T3 tox inconclusive, Npr1 antag conf 31µM, NPR2 antag 35µM, FLuc inh counter inactive and GloSensor ctrl 28µM.
O=C(Nc1ccc2ncnc(N3CCCCC3)c2c1)c1cc(F)cc(F)c1 was read as NPR1 antag inconclusive, HEK cytotox inconclusive, Luciferase inh inactive and NIH3T3 tox inconclusive.
Screening CN(Cc1cccnc1)c1nc2c(c(=O)[nH]1)CCN(Cc1ccc(Cl)cc1F)CC2 returned NPR1 antag 11µM, HEK cytotox inconclusive, Luciferase inh inactive, NIH3T3 tox inconclusive, Npr1 antag conf 15µM, NPR2 antag 17µM, FLuc inh counter inactive and GloSensor ctrl 9.7µM.
`COc1cc(NC(=O)c2ccc(N3CC4CC(C3)[C@H]3CCCC(=O)N3C4)nc2)cc(OC)c1` (stereo not given in full) gave NPR1 antag inactive, HEK cytotox inactive, Luciferase inh inactive and NIH3T3 tox inactive.
`c1cc(-c2nc3c(c(NCCCn4ccnc4)n2)CCNCC3)ccn1` gave NPR1 antag inactive, HEK cytotox inactive, Luciferase inh inactive and NIH3T3 tox inactive.
For COc1ccc(-c2noc(-c3nc(-c4ccccn4)no3)n2)cc1 the results were NPR1 antag inactive, HEK cytotox inactive, Luciferase inh inactive and NIH3T3 tox inactive.
Screening COc1ccc(C2(C(=O)NC3CCCc4c3[nH]c3ccccc43)CCOCC2)cc1 (stereo not given) returned NPR1 antag inconclusive, HEK cytotox inconclusive, Luciferase inh inactive, NIH3T3 tox 40µM, Npr1 antag conf 22µM, NPR2 antag 15µM, FLuc inh counter inactive and GloSensor ctrl inactive.
`COc1cccc(CC(=O)N2CCC(n3cc(-c4nc(-c5ccccc5)no4)nn3)CC2)c1` gave NPR1 antag 10µM, HEK cytotox 32µM, Luciferase inh inactive, NIH3T3 tox inconclusive, Npr1 antag conf 11µM, NPR2 antag 11µM, FLuc inh counter inactive and GloSensor ctrl 12µM.
O=C(NCc1ccc(F)c(Cl)c1)c1cc2n(n1)CC(c1ccc(Cl)cc1)OC2 (stereo not given) was read as NPR1 antag inconclusive, HEK cytotox 35µM, Luciferase inh inactive, NIH3T3 tox inconclusive, Npr1 antag conf inconclusive, NPR2 antag inactive, FLuc inh counter inactive and GloSensor ctrl inconclusive.
Screening COc1ccccc1C(=O)N1CCC(Cc2nc(-c3ccc(F)cc3)no2)CC1 returned NPR1 antag 6.3µM, HEK cytotox inconclusive, Luciferase inh inactive, NIH3T3 tox inconclusive, Npr1 antag conf 9.7µM, NPR2 antag 12µM, FLuc inh counter inactive and GloSensor ctrl 11µM.
For CNC(=O)c1cc(C2CC2)nc2onc(C3CCCN(C(=O)c4ccccc4)C3)c12 (stereo not given) the results were HEK cytotox inactive and NIH3T3 tox inactive.
Screening CC(C)NC(=O)N[C@H]1C[C@@H](Cc2cc(CN3CCN(c4ccccc4)CC3)on2)C1(C)C returned NPR1 antag 11µM, HEK cytotox inconclusive, Luciferase inh inactive, NIH3T3 tox inconclusive, Npr1 antag conf 19µM, NPR2 antag 19µM, FLuc inh counter inactive and GloSensor ctrl 17µM.
Screening COC(=O)CNC(=O)c1ccc2oc(-c3cccnc3)nc2c1 returned HEK cytotox inactive and NIH3T3 tox inactive.
